# Assay results taken from paper PMC7862700, “An all-to-all approach to the identification of sequence-specific readers for epigenetic DNA modifications on cytosine”.
# What was measured:
# Assay in all cases: DAPPL (digital affinity profiling via proximity ligation, sequencing); 10 mM Tris-HCl pH 7.5, 50 mM NaCl, 1 mM DTT, 4% glycerol, room temperature, 30 min; GST-TFs on glutathione beads, 16-mer random dsDNA library, 0.1% formaldehyde crosslink after washing; high values mean tight binding
# FEV = target: T1, FEV (Homo sapiens, UniProt Q99581 1-238); conditions: protein: recombinant; tags: N-terminal GST; dsDNA, one strand shown
# T1 sequence: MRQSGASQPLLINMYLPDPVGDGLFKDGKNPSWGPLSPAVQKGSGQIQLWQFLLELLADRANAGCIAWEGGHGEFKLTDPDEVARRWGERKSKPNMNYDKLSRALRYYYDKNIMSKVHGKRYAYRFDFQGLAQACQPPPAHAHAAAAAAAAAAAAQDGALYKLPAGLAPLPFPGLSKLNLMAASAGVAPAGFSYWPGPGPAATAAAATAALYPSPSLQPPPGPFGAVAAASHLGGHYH
# In short: (§1)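 In yeast, human transcription factors were expressed with a GST fusion, then pulled down on glutathione beads and given DNA barcodes. Pooled with a tag-only sample, they were exposed to 200 nmole of a 16-mer random double-stranded DNA library (Tris/NaCl/DTT/glycerol buffer, room temperature, 30 min), washed, crosslinked with 0.1% formaldehyde, proximity-ligated using BsaI/T4 ligase for 1 h at 37 °C, PCR-amplified and read on an Illumina NextSeq500. Each hexamer's frequency of reads for a factor, divided by the matching frequency for the tag-only sample, gives the binding signal.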
# ETV5 = ETV5 (Homo sapiens, UniProt P41161 1-510); conditions: protein: recombinant; tags: N-terminal GST; dsDNA, one strand shown
# Sequence of ETV5 (P41161 whole entry): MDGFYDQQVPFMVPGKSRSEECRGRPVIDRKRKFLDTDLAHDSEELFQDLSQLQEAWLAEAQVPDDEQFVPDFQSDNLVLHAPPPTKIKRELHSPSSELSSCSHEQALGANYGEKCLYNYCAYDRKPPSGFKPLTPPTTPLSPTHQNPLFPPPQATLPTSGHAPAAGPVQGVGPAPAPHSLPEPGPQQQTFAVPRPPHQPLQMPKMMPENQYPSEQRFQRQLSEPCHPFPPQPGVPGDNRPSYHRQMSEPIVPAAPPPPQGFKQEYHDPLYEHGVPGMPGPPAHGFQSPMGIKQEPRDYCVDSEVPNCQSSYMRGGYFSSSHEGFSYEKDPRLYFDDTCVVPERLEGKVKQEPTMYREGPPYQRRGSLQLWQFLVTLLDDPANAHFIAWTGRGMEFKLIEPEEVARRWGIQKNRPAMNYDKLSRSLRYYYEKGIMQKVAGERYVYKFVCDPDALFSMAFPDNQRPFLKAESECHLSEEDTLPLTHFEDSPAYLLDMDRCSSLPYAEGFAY
# In short: as §1
# HSF1 = HSF1 (Homo sapiens, UniProt Q00613 1-529); conditions: protein: recombinant; tags: N-terminal GST; chain copies: 3; dsDNA, one strand shown
# Sequence of HSF1 (Q00613 whole entry): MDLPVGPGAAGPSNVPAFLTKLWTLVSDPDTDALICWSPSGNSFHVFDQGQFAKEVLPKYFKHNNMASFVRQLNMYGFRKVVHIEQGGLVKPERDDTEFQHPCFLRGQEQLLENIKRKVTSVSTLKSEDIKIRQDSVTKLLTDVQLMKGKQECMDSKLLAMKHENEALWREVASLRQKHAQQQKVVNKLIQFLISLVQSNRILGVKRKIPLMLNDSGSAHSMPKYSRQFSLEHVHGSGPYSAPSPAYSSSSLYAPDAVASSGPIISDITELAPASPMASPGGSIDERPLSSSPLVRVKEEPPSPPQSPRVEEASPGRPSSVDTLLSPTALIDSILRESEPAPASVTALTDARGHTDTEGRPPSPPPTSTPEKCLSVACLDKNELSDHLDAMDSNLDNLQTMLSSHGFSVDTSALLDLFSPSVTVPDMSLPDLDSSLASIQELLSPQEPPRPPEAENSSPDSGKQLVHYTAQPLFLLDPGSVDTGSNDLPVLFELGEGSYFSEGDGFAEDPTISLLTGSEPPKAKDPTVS
# In short: as §1
# SPIC = target: T2, SPIC (Homo sapiens, UniProt Q8N5J4 1-248); conditions: protein: recombinant; tags: N-terminal GST; dsDNA, one strand shown
# T2 sequence: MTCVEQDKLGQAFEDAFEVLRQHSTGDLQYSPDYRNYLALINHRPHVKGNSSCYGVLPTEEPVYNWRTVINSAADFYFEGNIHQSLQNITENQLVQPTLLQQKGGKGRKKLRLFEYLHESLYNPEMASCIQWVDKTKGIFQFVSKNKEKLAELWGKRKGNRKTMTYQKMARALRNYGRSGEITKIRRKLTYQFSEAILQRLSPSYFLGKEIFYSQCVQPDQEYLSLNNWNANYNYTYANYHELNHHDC
# In short: as §1
# ELF4 = ELF4 (Homo sapiens, UniProt Q99607 1-663); conditions: protein: recombinant; tags: N-terminal GST; dsDNA, one strand shown
# Sequence of ELF4 (Q99607 whole entry): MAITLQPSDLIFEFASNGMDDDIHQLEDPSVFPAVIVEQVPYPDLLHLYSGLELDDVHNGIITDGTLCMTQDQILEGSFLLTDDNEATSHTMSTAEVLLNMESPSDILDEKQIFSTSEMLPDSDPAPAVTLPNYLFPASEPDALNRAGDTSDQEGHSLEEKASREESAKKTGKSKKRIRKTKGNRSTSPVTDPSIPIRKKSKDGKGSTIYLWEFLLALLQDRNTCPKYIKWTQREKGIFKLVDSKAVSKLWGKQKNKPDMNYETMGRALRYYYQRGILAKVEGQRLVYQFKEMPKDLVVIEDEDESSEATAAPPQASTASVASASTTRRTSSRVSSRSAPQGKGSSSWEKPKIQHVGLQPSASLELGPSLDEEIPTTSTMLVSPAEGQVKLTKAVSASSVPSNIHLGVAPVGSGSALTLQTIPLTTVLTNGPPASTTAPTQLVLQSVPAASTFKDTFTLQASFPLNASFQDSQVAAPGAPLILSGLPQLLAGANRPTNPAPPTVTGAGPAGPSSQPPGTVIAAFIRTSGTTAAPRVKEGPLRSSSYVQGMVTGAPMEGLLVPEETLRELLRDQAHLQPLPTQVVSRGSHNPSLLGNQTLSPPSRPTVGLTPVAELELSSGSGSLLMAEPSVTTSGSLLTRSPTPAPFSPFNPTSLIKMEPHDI
# In short: as §1
# ELK4 = target: T3, ELK4 (Homo sapiens, UniProt P28324-2 1-405); conditions: protein: recombinant; tags: N-terminal GST; dsDNA, one strand shown
# T3 sequence: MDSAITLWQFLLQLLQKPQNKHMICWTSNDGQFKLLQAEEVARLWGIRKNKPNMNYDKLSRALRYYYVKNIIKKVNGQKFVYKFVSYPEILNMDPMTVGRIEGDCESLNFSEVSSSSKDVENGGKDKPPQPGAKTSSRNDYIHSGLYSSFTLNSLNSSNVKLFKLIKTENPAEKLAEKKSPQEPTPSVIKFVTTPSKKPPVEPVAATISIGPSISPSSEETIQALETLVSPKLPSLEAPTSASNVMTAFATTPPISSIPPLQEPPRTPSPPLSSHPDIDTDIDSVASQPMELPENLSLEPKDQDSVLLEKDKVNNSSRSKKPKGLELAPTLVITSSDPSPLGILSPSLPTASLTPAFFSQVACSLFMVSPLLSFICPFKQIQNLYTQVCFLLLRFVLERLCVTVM
# In short: as §1
# ETV2 = target: T4, ETV2 (Homo sapiens, UniProt O00321 1-342); conditions: protein: recombinant; tags: N-terminal GST; dsDNA, one strand shown
# T4 sequence: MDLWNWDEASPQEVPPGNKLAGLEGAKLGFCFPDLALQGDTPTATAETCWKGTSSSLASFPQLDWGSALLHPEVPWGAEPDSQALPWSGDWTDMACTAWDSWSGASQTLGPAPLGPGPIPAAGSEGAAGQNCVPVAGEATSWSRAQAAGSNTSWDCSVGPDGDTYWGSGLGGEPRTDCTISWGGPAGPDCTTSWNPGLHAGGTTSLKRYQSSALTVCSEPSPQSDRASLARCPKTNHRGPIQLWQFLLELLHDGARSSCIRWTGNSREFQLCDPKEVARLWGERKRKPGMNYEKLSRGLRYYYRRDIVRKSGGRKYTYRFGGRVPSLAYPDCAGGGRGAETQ
# In short: as §1
# ELF3 = target: T5, ELF3 (Homo sapiens, UniProt P78545 1-371); conditions: protein: recombinant; tags: N-terminal GST; dsDNA, one strand shown
# T5 sequence: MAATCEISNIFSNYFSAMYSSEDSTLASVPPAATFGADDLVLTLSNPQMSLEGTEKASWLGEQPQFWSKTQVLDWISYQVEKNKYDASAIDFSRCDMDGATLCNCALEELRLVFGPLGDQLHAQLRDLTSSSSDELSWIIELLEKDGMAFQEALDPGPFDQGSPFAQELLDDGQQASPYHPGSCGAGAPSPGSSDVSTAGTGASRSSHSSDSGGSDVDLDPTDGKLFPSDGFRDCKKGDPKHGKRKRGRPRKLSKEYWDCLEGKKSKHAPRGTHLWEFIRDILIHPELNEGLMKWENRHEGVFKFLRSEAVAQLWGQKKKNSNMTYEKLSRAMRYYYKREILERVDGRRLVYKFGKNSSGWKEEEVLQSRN
# In short: as §1
# CRX = CRX (Homo sapiens, UniProt O43186 1-299); conditions: protein: recombinant; tags: N-terminal GST; dsDNA, one strand shown
# Sequence of CRX (O43186 whole entry): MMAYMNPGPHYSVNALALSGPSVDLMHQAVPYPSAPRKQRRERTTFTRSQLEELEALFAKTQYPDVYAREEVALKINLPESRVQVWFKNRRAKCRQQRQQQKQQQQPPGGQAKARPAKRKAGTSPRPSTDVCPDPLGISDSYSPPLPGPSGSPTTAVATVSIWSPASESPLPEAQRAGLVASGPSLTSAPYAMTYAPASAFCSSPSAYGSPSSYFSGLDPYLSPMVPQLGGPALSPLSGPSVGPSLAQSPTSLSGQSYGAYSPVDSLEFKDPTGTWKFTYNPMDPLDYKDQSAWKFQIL
# In short: as §1
# ETV1 = ETV1 (Homo sapiens, UniProt P50549 1-477); conditions: protein: recombinant; tags: N-terminal GST; dsDNA, one strand shown
# Sequence of ETV1 (P50549 whole entry): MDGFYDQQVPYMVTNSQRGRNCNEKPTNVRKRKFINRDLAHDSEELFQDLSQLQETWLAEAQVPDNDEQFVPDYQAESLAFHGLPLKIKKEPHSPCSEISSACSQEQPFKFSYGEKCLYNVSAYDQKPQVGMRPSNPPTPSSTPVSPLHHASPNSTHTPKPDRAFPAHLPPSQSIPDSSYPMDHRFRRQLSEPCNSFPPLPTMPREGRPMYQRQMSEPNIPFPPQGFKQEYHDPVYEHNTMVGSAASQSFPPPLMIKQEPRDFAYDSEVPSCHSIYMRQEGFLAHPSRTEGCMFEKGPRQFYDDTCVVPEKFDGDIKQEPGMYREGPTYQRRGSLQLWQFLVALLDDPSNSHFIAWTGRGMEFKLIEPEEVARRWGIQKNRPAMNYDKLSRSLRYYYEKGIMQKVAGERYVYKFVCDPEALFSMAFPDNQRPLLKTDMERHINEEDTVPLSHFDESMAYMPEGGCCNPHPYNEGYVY
# In short: as §1
# ERF = target: T6, ERF (Homo sapiens, UniProt P50548 1-548); conditions: protein: recombinant; tags: N-terminal GST; dsDNA, one strand shown
# T6 sequence: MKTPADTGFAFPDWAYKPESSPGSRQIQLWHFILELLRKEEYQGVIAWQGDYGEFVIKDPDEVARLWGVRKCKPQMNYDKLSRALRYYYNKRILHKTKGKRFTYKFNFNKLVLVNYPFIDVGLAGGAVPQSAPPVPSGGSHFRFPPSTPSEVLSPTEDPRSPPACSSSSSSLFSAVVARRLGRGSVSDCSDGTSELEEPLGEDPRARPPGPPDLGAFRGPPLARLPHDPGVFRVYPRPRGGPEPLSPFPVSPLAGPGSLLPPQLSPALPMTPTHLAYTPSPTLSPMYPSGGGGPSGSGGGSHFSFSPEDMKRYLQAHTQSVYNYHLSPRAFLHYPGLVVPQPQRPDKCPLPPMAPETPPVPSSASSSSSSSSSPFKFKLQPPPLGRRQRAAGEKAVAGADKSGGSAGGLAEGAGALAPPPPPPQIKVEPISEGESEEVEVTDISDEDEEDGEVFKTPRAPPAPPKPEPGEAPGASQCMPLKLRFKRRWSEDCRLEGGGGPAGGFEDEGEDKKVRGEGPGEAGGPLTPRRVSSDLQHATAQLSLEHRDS
# In short: as §1
# ETV3L = target: T7, ETV3L (Homo sapiens, UniProt Q6ZN32 1-361); conditions: protein: recombinant; tags: N-terminal GST; dsDNA, one strand shown
# T7 sequence: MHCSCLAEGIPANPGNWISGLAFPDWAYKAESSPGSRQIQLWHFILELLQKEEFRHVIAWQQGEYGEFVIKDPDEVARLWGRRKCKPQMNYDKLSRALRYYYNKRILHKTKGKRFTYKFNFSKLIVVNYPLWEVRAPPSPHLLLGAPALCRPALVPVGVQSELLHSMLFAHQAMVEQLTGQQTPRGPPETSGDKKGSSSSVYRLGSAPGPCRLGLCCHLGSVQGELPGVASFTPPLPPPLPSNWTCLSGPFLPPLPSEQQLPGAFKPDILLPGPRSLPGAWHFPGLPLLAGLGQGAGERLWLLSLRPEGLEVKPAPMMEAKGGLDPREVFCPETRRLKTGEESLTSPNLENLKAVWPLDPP
# In short: as §1
# ETS2 = target: T8, ETS2 (Homo sapiens, UniProt P15036 1-469); conditions: protein: recombinant; tags: N-terminal GST; dsDNA, one strand shown
# T8 sequence: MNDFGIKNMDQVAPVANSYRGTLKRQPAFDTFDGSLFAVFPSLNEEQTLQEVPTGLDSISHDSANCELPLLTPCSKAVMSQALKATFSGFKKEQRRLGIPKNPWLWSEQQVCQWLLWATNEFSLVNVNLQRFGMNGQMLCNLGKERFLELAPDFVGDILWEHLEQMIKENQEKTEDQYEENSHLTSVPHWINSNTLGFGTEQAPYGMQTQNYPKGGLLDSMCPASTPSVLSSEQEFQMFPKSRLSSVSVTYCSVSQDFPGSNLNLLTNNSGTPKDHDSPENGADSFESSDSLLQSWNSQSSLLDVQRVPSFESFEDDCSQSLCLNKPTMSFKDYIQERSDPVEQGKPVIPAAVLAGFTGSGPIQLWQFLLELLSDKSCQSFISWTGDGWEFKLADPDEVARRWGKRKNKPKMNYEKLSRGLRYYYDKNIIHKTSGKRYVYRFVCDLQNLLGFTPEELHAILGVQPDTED
# In short: as §1
# SPDEF = target: T9, SPDEF (Homo sapiens, UniProt O95238 1-335); conditions: protein: recombinant; tags: N-terminal GST; dsDNA, one strand shown
# T9 sequence: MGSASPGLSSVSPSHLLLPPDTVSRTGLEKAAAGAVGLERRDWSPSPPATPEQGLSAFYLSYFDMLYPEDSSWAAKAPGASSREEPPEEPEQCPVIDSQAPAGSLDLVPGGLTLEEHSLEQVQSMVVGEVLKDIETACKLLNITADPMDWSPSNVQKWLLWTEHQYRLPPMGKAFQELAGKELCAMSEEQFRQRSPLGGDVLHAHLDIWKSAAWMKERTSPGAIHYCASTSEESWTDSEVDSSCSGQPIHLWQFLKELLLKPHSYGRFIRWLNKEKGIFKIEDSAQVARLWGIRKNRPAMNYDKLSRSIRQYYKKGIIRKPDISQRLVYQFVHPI
# In short: as §1
# ETV7 = target: T10, ETV7 (Homo sapiens, UniProt Q9Y603 1-341); conditions: protein: recombinant; tags: N-terminal GST; dsDNA, one strand shown
# T10 sequence: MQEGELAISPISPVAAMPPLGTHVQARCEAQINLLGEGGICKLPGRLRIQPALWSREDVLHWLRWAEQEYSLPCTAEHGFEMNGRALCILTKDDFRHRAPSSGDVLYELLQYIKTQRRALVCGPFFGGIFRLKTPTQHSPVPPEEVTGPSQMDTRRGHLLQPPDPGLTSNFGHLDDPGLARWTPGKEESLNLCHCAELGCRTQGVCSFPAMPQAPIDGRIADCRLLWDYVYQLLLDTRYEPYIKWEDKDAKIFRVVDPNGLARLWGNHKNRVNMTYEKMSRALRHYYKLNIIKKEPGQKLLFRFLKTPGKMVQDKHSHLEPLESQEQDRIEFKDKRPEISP
# In short: as §1
# ELF5 = target: T11, ELF5 (Homo sapiens, UniProt Q9UKW6-2 1-255); conditions: protein: recombinant; tags: N-terminal GST; dsDNA, one strand shown
# T11 sequence: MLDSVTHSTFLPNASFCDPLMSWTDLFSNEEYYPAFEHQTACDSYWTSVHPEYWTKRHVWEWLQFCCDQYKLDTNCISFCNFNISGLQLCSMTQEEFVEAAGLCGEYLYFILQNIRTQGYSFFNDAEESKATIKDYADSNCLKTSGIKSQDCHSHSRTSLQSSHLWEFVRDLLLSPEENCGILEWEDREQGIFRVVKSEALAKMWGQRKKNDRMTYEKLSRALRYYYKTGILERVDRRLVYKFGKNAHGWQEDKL
# In short: as §1
# ETV3 = target: T12, ETV3 (Homo sapiens, UniProt P41162-2 1-143); conditions: protein: recombinant; tags: N-terminal GST; dsDNA, one strand shown
# T12 sequence: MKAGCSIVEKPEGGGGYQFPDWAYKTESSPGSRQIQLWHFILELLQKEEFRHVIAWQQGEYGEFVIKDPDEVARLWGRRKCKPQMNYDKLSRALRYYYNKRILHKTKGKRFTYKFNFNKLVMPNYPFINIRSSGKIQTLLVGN
# In short: as §1
# ETV6 = ETV6 (Homo sapiens, UniProt P41212 1-452); conditions: protein: recombinant; tags: N-terminal GST; dsDNA, one strand shown
# Sequence of ETV6 (P41212 whole entry): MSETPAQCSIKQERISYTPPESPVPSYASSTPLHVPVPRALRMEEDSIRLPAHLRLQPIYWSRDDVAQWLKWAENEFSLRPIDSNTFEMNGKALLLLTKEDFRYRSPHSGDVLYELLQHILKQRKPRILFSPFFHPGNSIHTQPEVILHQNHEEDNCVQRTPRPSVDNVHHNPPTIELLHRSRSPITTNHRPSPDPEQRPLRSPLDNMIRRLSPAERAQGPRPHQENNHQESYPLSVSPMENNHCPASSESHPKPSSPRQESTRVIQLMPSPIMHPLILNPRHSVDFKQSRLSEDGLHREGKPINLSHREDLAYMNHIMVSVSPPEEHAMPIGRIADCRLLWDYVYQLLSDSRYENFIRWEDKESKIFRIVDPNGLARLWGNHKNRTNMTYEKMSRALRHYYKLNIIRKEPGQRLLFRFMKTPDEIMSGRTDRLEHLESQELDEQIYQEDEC
# In short: as §1
sequence,measurement,setting,value
ATCCGA,binding signal,FEV,"1.29 fold enrichment (6-mer frequency, TF over GST control)"
same,binding signal,ETV5,"1.2 fold enrichment (6-mer frequency, TF over GST control)"
same,binding signal,HSF1,"1.56 fold enrichment (6-mer frequency, TF over GST control)"
same,binding signal,SPIC,"1.31 fold enrichment (6-mer frequency, TF over GST control)"
same,binding signal,ELF4,"1.13 fold enrichment (6-mer frequency, TF over GST control)"
same,binding signal,ELK4,"1.18 fold enrichment (6-mer frequency, TF over GST control)"
same,binding signal,ETV2,"1.24 fold enrichment (6-mer frequency, TF over GST control)"
same,binding signal,ELF3,"1.09 fold enrichment (6-mer frequency, TF over GST control)"
same,binding signal,CRX,"2.02 fold enrichment (6-mer frequency, TF over GST control)"
same,binding signal,ETV1,"1.17 fold enrichment (6-mer frequency, TF over GST control)"
same,binding signal,ERF,"1.22 fold enrichment (6-mer frequency, TF over GST control)"
same,binding signal,ETV3L,"1.24 fold enrichment (6-mer frequency, TF over GST control)"
same,binding signal,ETS2,"1.08 fold enrichment (6-mer frequency, TF over GST control)"
same,binding signal,SPDEF,"1.26 fold enrichment (6-mer frequency, TF over GST control)"
same,binding signal,ETV7,"1.15 fold enrichment (6-mer frequency, TF over GST control)"
same,binding signal,ELF5,"1.25 fold enrichment (6-mer frequency, TF over GST control)"
same,binding signal,ETV3,"1.11 fold enrichment (6-mer frequency, TF over GST control)"
same,binding signal,ETV6,"1.24 fold enrichment (6-mer frequency, TF over GST control)"
